Out of some 5,500 compounds screened, about 2,000 (36%) were called active. Another 18% or so got no clear call; they are omitted. Cut-off read from the data, not from the text of the source: active = normalized growth mostly below about 0.91 (no sharp cut-off); inconclusive = no clear call, values can overlap the other calls; inactive = mostly above about 0.92. This is one part of the list.
Assay: chemical genetic growth profiling, strain panel (AID 1159580);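 note: tested at 20 µM; growth read once vehicle control cultures reached saturation at 30 °C; 1 = growth at the plate median or of vehicle wells; lower values mean less growth of the strain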
Conditions: growth OD
[1] = S. cerevisiae deletion strains, locus YAL013W, strain DEP1, hits give low values
[2] = S. cerevisiae deletion strains, locus YBR229C, strain ROT2, hits give low values
[3] = S. cerevisiae deletion strains, locus YDL101C, strain DUN1, hits give low values
[4] = S. cerevisiae deletion strains, locus YDL134C, strain PPH21, hits give low values
[5] = S. cerevisiae deletion strains, locus YDR150W, strain NUM1, hits give low values
[6] = S. cerevisiae deletion strains, locus YEL061C, strain CIN8, hits give low values
[7] = S. cerevisiae deletion strains, locus YGR078C, strain PAC10, hits give low values
[8] = S. cerevisiae deletion strains, locus YHR030C, strain SLT2, hits give low values
[9] = S. cerevisiae deletion strains, locus YHR087W, strain rtc3, hits give low values
[10] = S. cerevisiae deletion strains, locus YJR043C, strain POL32, hits give low values
[11] = S. cerevisiae deletion strains, locus YJR075W, strain HOC1, hits give low values
[12] = S. cerevisiae deletion strains, locus YKL190W, strain CNB1, hits give low values
[13] = S. cerevisiae deletion strains, locus YLR039C, strain RIC1, hits give low values
[14] = S. cerevisiae deletion strains, locus YLR058C, strain SHM2 (second series), hits give low values
[15] = S. cerevisiae deletion strains, locus YLR085C, strain ARP6, hits give low values
[16] = S. cerevisiae deletion strains, locus YLR262C, strain YPT6, hits give low values
[17] = S. cerevisiae deletion strains, locus YML094W, strain GIM5, hits give low values
[18] = S. cerevisiae deletion strains, locus YMR219W, strain ESC1, hits give low values
[19] = S. cerevisiae deletion strains, locus YMR263W, strain SAP30, hits give low values
[20] = S. cerevisiae deletion strains, locus YMR307W, strain GAS1, hits give low values
[21] = S. cerevisiae deletion strains, locus YNL153C, strain GIM3, hits give low values
[22] = S. cerevisiae deletion strains, locus YNL298W, strain CLA4 (second series), hits give low values
[23] = S. cerevisiae deletion strains, locus YNL322C, strain KRE1, hits give low values
[24] = S. cerevisiae deletion strains, locus YNR030W, strain Alg12, hits give low values
[25] = S. cerevisiae deletion strains, locus YPL055C, strain LGE1, hits give low values
[26] = S. cerevisiae deletion strains, locus YPL241C, strain CIN2, hits give low values
[27] = S. cerevisiae deletion strains, locus YPR135W, strain CTF4, hits give low values

Measured: normalized growth

Cc1ccc(/C(N)=N\O)cc1F
inactive: [1] 0.998 | [2] 1 | [3] 1.01 | [4] 0.988 | [5] 0.995 | [6] 1.01 | [7] 1.01 | [8] 1.03 | [9] 1 | S. cerevisiae deletion strains, locus YJL187C, strain SWE1, hits give low values 1.02 | [10] 1.01 | [11] 1.03 | [12] 0.988 | [13] 1.04 | [14] 1.02 | [16] 0.997 | [17] 1 | [18] 1 | [19] 1 | [20] 1.24 | S. cerevisiae deletion strains, locus YNL128W, strain TEP1, hits give low values 0.975 | [21] 1.02 | [22] 1.02 | [23] 1 | [24] 0.989 | S. cerevisiae deletion strains, locus YOL006C, strain TOP1, hits give low values 1.03 | [25] 1.03 | [26] 1.1 | [27] 1.07
active: [15] 1.32 [resistant]

N/C(=N/O)c1csc(-c2ccc(F)cc2F)n1
inactive: [1] 0.96 | [2] 0.978 | [3] 1.02 | [4] 0.995 | [5] 0.968 | [6] 1.01 | [7] 0.989 | S. cerevisiae deletion strains, locus YGR229C, strain SMI1, hits give low values 0.995 | [8] 0.921 | [9] 0.98 | [10] 1 | [11] 1.02 | [12] 0.996 | [13] 0.933 | [14] 1.01 | [15] 1.14 | [16] 0.969 | [17] 0.933 | [18] 0.995 | [19] 0.997 | [20] 1.25 | [21] 0.986 | [22] 1.01 | [23] 1 | [24] 0.983 | [25] 0.943 | [26] 1 | [27] 0.844 | S. cerevisiae strains, strain wild type, hits give low values 0.991
